# In PubChem BioAssay (NCATS):
# Potency and affinity values are given separately. Unmarked numbers belong to inactive results. The rule behind the calls is not given here.
# Settings: Ebola virus entry assay, green fluorescence channel
# Note: 0% is about no effect.
row,SMILES,efficacy [%]
1,CCc1oc2ccccc2c1C(=O)c1cc(I)c(O)c(I)c1,-12
2,O=C(O)CNC(=O)c1ccccc1,-32.2
3,CC[C@]12CCCN3CCc4c(n(c5ccccc45)[C@@](O)(C(=O)OC)C1)[C@@H]32,-18
4,COc1cc(OC)c(C(=O)CCCN2CCCC2)c(OC)c1,-22.4
5,O=C(c1ccccc1)c1ccccc1,10.2
6,Cc1coc2ccccc2c1=O,-25.1
7,Cc1c(C(C)C)c(=O)n(-c2ccccc2)n1C,14.2
8,Oc1ccccc1-c1nnco1,7.99
9,COC(=O)/C=C(/C)N,22.1
10,O=C(NCN1CCOCC1)c1cnccn1,22.2
11,CN=C(NC#N)Nc1ccc(C2=NNC(=O)CC2C)cc1 (stereo not drawn),-19.1
12,O=c1[nH]c(=O)n([C@H]2C[C@H](O)[C@@H](CO)O2)cc1I,-7.83
13,Cc1nc2ccc(CN(C)c3ccc(C(=O)N[C@@H](CCC(=O)O)C(=O)O)s3)cc2c(=O)[nH]1,17.4
14,Cc1ccc(S(=O)(=O)NC(=O)NC2CCCCC2)cc1,-18.8
15,CCOc1ccc(NC(=O)CC(C)O)cc1 (stereo not drawn),16.1
16,COc1ccc(/C=N/NC(=O)c2ccncc2)cc1OC,14.8
17,CCCCOC(=O)CC(CC(=O)OCCCC)(OC(C)=O)C(=O)OCCCC,21.9
18,C[C@@H]1CN(c2c(F)c(F)c3c(=O)c(C(=O)O)cn(C4CC4)c3c2F)C[C@H](C)N1,-15.7
